Screens (PubChem BioAssay)
Many of the other results were omitted from the sample, so hits are more common in it than they were.
AmpC inh detg = qHTS Inhibitors of AmpC Beta-Lactamase (assay with detergent) | P00811 | AmpC hydrolysis of nitrocefin, absorbance 480 nm, 0.01% Triton | Potency, µM (highest dose often 114 µM), for the others: at the top dose activity change, negative = inhibition, hits mostly inhibitors | hit rate 0.041% among 370,000;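 further: potency means the concentration at half of the fitted maximal effect; 0% = no-compound wells and -100% = no-enzyme wells; nearly all actives have a fitted effect of over 25% in size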
Target sequence (P00811 whole entry, looked up): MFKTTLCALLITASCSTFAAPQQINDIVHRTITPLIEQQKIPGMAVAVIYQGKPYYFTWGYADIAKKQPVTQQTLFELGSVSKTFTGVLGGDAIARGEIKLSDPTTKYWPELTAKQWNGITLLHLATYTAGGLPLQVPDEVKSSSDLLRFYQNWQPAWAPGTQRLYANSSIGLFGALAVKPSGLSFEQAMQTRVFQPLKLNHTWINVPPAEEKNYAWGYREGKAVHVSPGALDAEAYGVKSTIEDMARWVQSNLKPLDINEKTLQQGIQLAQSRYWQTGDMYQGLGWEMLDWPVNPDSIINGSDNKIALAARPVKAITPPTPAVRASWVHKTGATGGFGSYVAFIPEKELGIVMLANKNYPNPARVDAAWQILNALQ
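AmpC (5.3 nM in the dispensed reagent) in 20 mM phosphate pH 7.0 with 0.01% (detergent screen) or 0.0001% Triton X-100 was preincubated with compounds for 15 min at room temperature. Nitrocefin was then added from an 800 uM solution, and hydrolysis was followed at 480 nm.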
Shiga toxin inh = A qHTS for Small Molecule Inhibitors of Shiga Toxin; inhibition, % at 38.7 µM; Vero cells, Shiga toxin protein synthesis inhibition reporter; AID 2315, 2010; hit rate 9.2% among 290,000; in the data active means inhibition mostly above about 28%, no sharp cut-off; inactive means mostly below about 43%; further: 0% is about no effect
CHX counter = Cycloheximide Counterscreen for Small Molecule Inhibitors of Shiga Toxin. cell reporter, cycloheximide protein synthesis inhibition counterscreen. max response, %. hit rate 12% among 300,000; in the data active means max response mostly above about 13%, no sharp cut-off; inactive means mostly below about 14%; further: read at 38.3 µM for the half of the compounds with a filed dose; 0% is about no effect
AMA1 RON2 block = qHTS for Inhibitors of AMA1-RON; Towards Development of Antimalarial Drug Lead: Primary Screen. Plasmodium falciparum AMA1 (3D7) - RON2 peptide interaction. hit rate 0.2% among 360,000. AlphaScreen AMA1-biotinylated RON2 peptide binding. AID 720542, 2013. Potency, µM (highest dose often 58.2 µM), for inactives: at the top dose activity change, negative = inhibition, usual class: inhibitors;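 further: potency means the concentration at half of the fitted maximal effect; 0% = vehicle wells and -100% = peptide control; nearly all actives have a fitted effect of over 45% in size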
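AMA1 (3D7) with his tag at 25 nM final met compounds first, then biotinylated RON2 peptide at 25 nM; detection used donor plus acceptor beads, 10 µg/mL apiece, read by AlphaScreen after 30 min at room temperature.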
AmpC no deterg = qHTS Inhibitors of AmpC Beta-Lactamase (assay without detergent); AmpC nitrocefin hydrolysis, absorbance 480 nm, 0.0001% Triton; P00811; Potency, µM (series often up to 57.1 µM), without a hit: at the top dose activity change, negative = inhibition, usual class: inhibitors; hit rate 0.52% among 330,000; AID 485341, 2010;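 further: potency means the concentration at half of the fitted maximal effect; plate controls were no compound for no effect and no enzyme for full effect; nearly all actives have a fitted effect of over 20% in size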
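AmpC (5.3 nM in the dispensed reagent) in 20 mM phosphate pH 7.0 with 0.01% (detergent screen) or 0.0001% Triton X-100 was preincubated with compounds for 15 min at room temperature. Nitrocefin was then added from an 800 uM solution, and hydrolysis was followed at 480 nm.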
SARS PLpro yeast = qHTS of Yeast-based Assay for SARS-CoV PLP; S. cerevisiae expressing SARS-CoV PLpro, growth rescue; Potency, µM (titrated, usually from 32.9 µM), without a hit: at the highest dose activity, positive = growth rescue, actives largely listed as activators; hit rate 0.19% among 330,000; AID 485353, 2010; calls by dose curve; further: potency means the concentration at half of the fitted maximal effect; 0% is about no effect; nearly all actives have a fitted effect of over 55% in size
* = called active by the depositor; ? = inconclusive; / = no result given; + = active, no number; [ ] = another dose, or the depositor's remark. Unless noted, the call rests on the fitted dose curve; in most records, active means well fitted curve in the direction sought with a large enough effect; inconclusive means small, poorly fitted or top-dose-only effect, or another doubt; inactive means no such curve, though single readings can be large; an effect the other way counts as inactive or inconclusive.

SMILES	AmpC inh detg	Shiga toxin inh	CHX counter	AMA1 RON2 block	AmpC no deterg	SARS PLpro yeast
C[C@H](CO)N1C[C@H](C)[C@H](CN(C)S(=O)(=O)c2ccc3c(c2)OCCCO3)OCc2cnnn2CCCC1=O	/	/	/	-3.1%	/	/
Clc1cccc(CSc2ncn(-c3ccccc3)n2)c1	-7.5%	35.3*	22.7*	41.3%	-15.7%	-35.0%
CCOC(=O)c1sc(C)c(C(=O)NC2CCCCC2)c1N	1.3%	45.9	1.3	3.4%	-35.7%	0.7%
Cn1nnnc1Sc1ncnc2scc(-c3ccc(-c4ccccc4)cc3)c12	/	/	/	/	-14.8%	-1.6%
CCn1ncc(C(=O)Nc2cccc(Cl)c2)c1C	-2.6%	30.1*	67.5*	-18.0%	-12.3%	-37.9%
O=C(Nc1nccs1)c1ccc(N2CCOCC2)c([N+](=O)[O-])c1	3.7%	86.1*	50.2*	28.1%	-11.1%	3.0%
CN=c1sc(C(=O)Nc2cccc(Cl)c2)cc(=O)n1C	?	-16.6	-1.7	20.3%	-18.9%	1.1%
COc1ccc(-n2nc([N+](=O)[O-])c(=NC3CCN(Cc4ccccc4)CC3)n2O)cc1	-5.5%	16.7	21.1	-11.1%	5.0%	-3.5%
CC(=O)Nc1ccc(-c2csc(N/N=C\c3ccncc3)n2)cc1	8.7%	37.6	10.7	53.9%	-33.0%	1.1%
O=c1[nH]n(Cc2ccccc2)c(=O)c2ccccc12	-0.4%	3.9	26.2*	0.4%	-37.3%	-3.0%
CCn1c(NCc2ccc(OC)c(OC)c2)nc2ccccc21	-5.6%	/	/	/	/	/
Cc1ccc(NC(=O)C2CCN(C(=O)NC3CCCCC3)CC2)c(C)c1	-3.4%	-3.1	-2.1	-12.3%	-6.3%	-2.9%
COc1ccc(CN2C(=O)NC(=O)/C(=C/c3ccoc3)C2=O)cc1	-5.4%	-6.8	-2.5	-16.2%	10µM*	2.5%
Cc1cccc(OCCn2c(=O)sc3ccccc32)c1	?	79.1*	35.8*	51.9%	-20.5%	-3.4%
O=C(O)Cc1ccc(NC(=O)Nc2cccc(Cl)c2)cc1	-0.3%	-8.8	-3.3	10.9%	-22.7%	0.3%
C/C(N)=C(/C#N)C(=O)CSc1nn(-c2ccc(Cl)cc2)c(=S)s1	3.6%	72.1*	47.3*	-8.2%	?	-32.9%
COc1ccc(NC2CCCN(C(=O)CCC(=O)c3ccc(F)cc3)C2)cc1 (centres undefined)	?	71.8	47.3*	-11.9%	57.6%	-0.7%
O=C(c1ccc(=O)oc1)N1CCCc2ccccc21	?	76.2*	50.7*	?	-23.6%	2.1%
Cc1cc(C)cc(NC(=S)N2CCN(c3ccccn3)CC2)c1	1.3%	5.3	-0.7	-0.9%	-2.7%	0.0%
CC(=O)c1c(C)[nH]c(C(=O)OC(C)C(=O)Nc2cc(S(=O)(=O)N3CCCCC3)ccc2Cl)c1C (centres undefined)	-10.4%	-6.2	-4.1	4.2%	7.94µM*	21.5%
CCOc1ccc(NS(=O)(=O)c2cc(C(=O)NCCCN3CCOCC3)ccc2C)cc1	-9.4%	/	/	93.1%	1.3%	1.0%
Cc1ccc(-n2nnc3ccccc3c2=O)cc1C	?	99.6*	49.7*	-5.6%	-57.7%	-10.3%
CCCC(=O)Nc1nnc(-c2ccco2)s1	-0.2%	57.7*	39.6*	-4.5%	-16.0%	-4.2%
O=C(CSc1nnc(Nc2ccccc2F)s1)c1cc2ccccc2o1	-5.8%	15.4	1.6	13.3%	35.5µM*	-17.3%
N/C(=N\OC(=O)Cc1cccs1)c1ccc(Br)cc1	?	81.2*	50.0*	59.1%	-14.1%	-34.1%
SMILES	AmpC inh detg	Shiga toxin inh	CHX counter	AMA1 RON2 block	AmpC no deterg	SARS PLpro yeast
O=C(/C=C/c1ccncc1)c1cc(Cl)ccc1O	1.5%	19.8	10.3	-4.7%	-1.6%	-4.1%
COC(=O)c1ccc(COn2nnc3ccccc32)cc1	2.6%	97.0*	39.4*	9.9%	-10.5%	-6.6%
O=C(OCc1nnc(-c2ccccc2)o1)C1=COCCO1	1.3%	24.6	21.7*	4.0%	0.0%	1.3%
Cc1nn(-c2nnc(C)c(=O)[nH]2)c(C)c1SCC(=O)Nc1ccc(C(C)C)cc1	?	-2.3	3.2	6.5%	-35.6%	0.0%
O=C(/C=C/c1ccco1)Nc1sc2c(c1C(=O)O)CCC2	?	51.6*	42.5*	0.8%	-29.8%	-20.6%
O=C(/C=C/Nc1ccccc1)c1ccc(Oc2ncccn2)cc1	-0.5%	108.6*	23.6*	4.3%	-11.6%	-4.0%
FC(F)(F)c1ccc(-c2noc(-c3ccccc3)c2I)cc1	/	+	45.9*	/	/	/
O=C(NCc1ccccn1)C1CCN(S(=O)(=O)N2CCCCC2)CC1	-2.0%	8.2	-3.3	14.6%	-8.3%	4.3%
Cc1cc(/C=N\NC(=O)CC(=O)NC2CCCCC2)c(C)n1-c1ccc(Cl)cc1	-0.8%	-4.3	-1.6	3.0%	31.1%	3.3%
Nc1c(Cl)nc(-c2ccccc2)nc1Cl	-14.5%	21.0	13.8*	-6.6%	-4.1%[11.4 µM]	-2.5%
Cc1ccc(-c2nc(Nc3ccccc3)n[nH]2)cc1	-12.4%	82.5*	42.8*	-21.4%	-28.0%	-10.4%
COc1ccc(CN(C)C(=O)C(Cc2ccccc2)NC(=O)c2ccccc2)cc1F (centres undefined)	-11.2%	/	/	-23.0%	2.8%	5.1%
COc1ccc(/C=N/Nc2cc(C)nc3ccccc23)cc1	-6.3%	0.6	11.0	6.2%	-0.9%	1.4%
CC(=O)Nc1ccc(NC(=O)CCCc2c[nH]c3ccccc23)cc1	5.1%	-19.0	0.9	1.6%	-23.5%	0.2%
CNc1ccccc1C(=O)OCC(=O)N1CCc2ccccc2C1	/	/	/	21.6%	/	/
O=C(CCNC(=O)c1ccco1)Nc1nc2ccccc2s1	-3.6%	/	/	-8.7%	10.6%	-3.7%
Cc1cc(-c2nc3ncccc3o2)ccc1NC(=O)c1ccc(Br)cc1	17.5%	/	/	/	/	/
CCCCNC(=S)Nc1ccc(SC(F)F)cc1	?	148.6*	60.5*	19.5%	-21.7%[11.4 µM]	-0.8%
Cc1[nH]c2ccccc2c1C(=O)c1cc(Cc2ccccc2)sc1N	/	/	/	3.0%	/	/
O=C(Nc1ccc(N2CCN(C(=O)c3ccco3)CC2)cc1)c1cccc(F)c1	6.4%	16.2	22.2*	-2.2%	-7.6%	5.5%
CCCn1nnc(NC(=O)c2ccc(Br)o2)n1	-7.3%	17.9	18.0	-17.1%	-13.8%	-4.1%
